High-throughput results (PubChem)
Spn MK inh: S. pneumoniae MK inhibitors, primary screen, biochemical, PK/LDH-coupled NADH absorbance. mevalonate kinase [Streptococcus pneumoniae D39]. purified MK, PK/LDH-coupled NADH absorbance 340 nm. inhibition, % at 10 µM. 0.48% of 65,000 active. AID 555, 2006;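 active = ranked among the strongest by inhibition in the single 10 µM screen, a fixed top-ranked set picked for dose follow-up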
PMK inhibit: S. pneumoniae PMK inhibitors, primary screen, biochemical, mevalonate pathway, pilot trial included; phosphomevalonate kinase (Streptococcus pneumoniae D39); purified PMK, PK/LDH-coupled NADH absorbance 340 nm; inhibition, % at 10 µM; 0.49% of 65,000 active;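 active = top-ranked compounds by inhibition in the single 10 µM screen, taking a fixed number of the strongest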;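 also: 0% = full reaction with DMSO carrier and 100% = background rate without enzyme reaction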
DPM-DC inhibit: S. pneumoniae DPM-DC inhibitors, primary screen, biochemical, PK/LDH-coupled NADH fluorescence; purified DPM-DC; AID 556, 2006; calls only at 10 µM; diphosphomevalonate decarboxylase (Streptococcus pneumoniae D39); 0.49% of 65,000 active;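 active = the 320 compounds with the highest percent inhibition in the single-dose primary screen, excluding strongly autofluorescent ones, cut at about 32% in these data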;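 also: kinetic rate of NADH fluorescence loss reporting ADP formed by the decarboxylase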
NADH coupling: inhibitors of PK/LDH coupling enzymes, profiling panel, artefact control, biochemical, MLSMR library | IC50, µM (titrated, usually from 10 µM), without a hit: at the highest dose inhibition | 0.02% of 65,000 active | coupled PK/LDH NADH assays, four targets;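 active = single-dose screening hits from any of four coupled enzyme assays that gave an IC50 when retested across doses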;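 also: the DPM-DC format reads NADH fluorescence rather than 340 nm absorbance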
Fluor 339 460: intrinsic fluorescence of library compounds, ex339/em460 – biochemical, MLSMR library, data from DPM-DC assay, artefact control, profiling panel; compound autofluorescence, ex339/em460 nm, NADH buffer; stronger effect = higher value; 1 = no-compound wells, NADH background; fluorescence fold increase at 10 µM; 5.5% of 65,000 active; AID 709, 2007;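 active = at 10 µM, mean starting fluorescence two-fold or more over control wells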;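 also: signal is the first read of a kinetic run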
A340 absorber: compound light absorbance at 340 nm, profiling panel, artefact control, biochemical, MLSMR library, data from PS, PMK, MK assays; 65,000 tested, under 10 active; fold change at 10 µM; compound absorbance at 340 nm, fold over control; AID 708, 2007;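 active = at 10 µM dose, initial 340 nm absorbance at least 2 fold that of control wells; inactive = change under 2 fold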;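 also: initial absorbance extrapolated from kinetic A340 decline of NADH oxidation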
The depositor's hits bear a star; i = inactive; nt = not tested or not shown; + = active, no number. Compounds with a hit are over-represented: about 6.8% of the library has one in this group of screens.

SMILES	Spn MK inh	PMK inhibit	DPM-DC inhibit	NADH coupling	Fluor 339 460	A340 absorber
N#Cc1cnc(SCCc2ccccc2)nc1N	0	14	i	3%	1.3	1
CCN(CC)c1ccc(-n2cc3c(=O)n(C)c(=O)n(C)c3c2)cc1	0	13	nt	7%	3.7*	1.1
Cc1ccc(-c2nnc(-c3ccc(NC(=O)c4ccco4)cc3)o2)cc1	0	11	i	13%	3*	1.1
NC(=O)c1nsc(C(=O)N(CC(=O)NCc2ccc3c(c2)OCO3)C2CCCCC2)c1N	6	7	i	6%	2.9*	1.1
Cc1noc(C(=O)N2CC3(C)CC2CC(C)(C)C3)c1Cl (configuration not stated)	1	5	i	2%	1.1	1.1
c1ccc(C(c2nnnn2C2CCCC2)N2CCCCCC2)nc1 (configuration not stated)	8	11	i	6%	1.2	1
CCN1CCN(c2cc3c(cc2F)c(=O)c(C(=O)O)cn3C2CC2)CC1	6	23	nt	7%	2.2*	1
Cc1ccc(C(=O)N2CCCC(c3nc4c(nnn4Cc4ccccc4)c(=O)[nH]3)C2)cc1 (configuration not stated)	5	8	i	3%	1.1	1.1
CCOC(=O)N1CCC(NC(=O)Cn2c3c(c(-c4ccccc4Cl)cc2=O)CCC3)CC1	9	11	nt	4%	2.2*	1
CCOC(=O)c1[nH]c2ccccc2c1NC(=O)CN1CCCCC1	12	6	i	9%	1.5	1
O=c1c2cc(N3CCOCC3)ccc2[nH]c(=S)n1CCCN1CCCCC1	0	16	i	5%	2.1*	1
Cn1c2ccccc2c2c(C(=O)NCc3ccco3)cn(C3CCCCC3)c(=O)c21	7	15	nt	11%	2.1*	1.1
COc1ccc(C)cc1NC(=O)CCC(=O)Nc1ccc2nc(N3CCN(C)CC3)cc(C)c2c1	8	8	i	15%	2.5*	1
CN1C(=O)C2(N=c3ccccc3=N2)c2ccccc21	2	4	nt	3%	2.1*	1.1
COC(=O)CSc1nc2cc(OC)ccc2cc1C#N	4	2	i	7%	2.3*	1.1
c1ccc2c(c1)ncn2Cc1nnc2sc(-c3ccc4c(c3)OCO4)nn12	8	15	nt	12%	3.8*	1.1
FC(F)C(F)(F)C(F)(F)C(F)(F)c1cc(-c2ccccc2)n[nH]1	2	0	i	1%	1	1
CCn1c(=O)c(C(=O)Nc2nc3ccccc3[nH]2)c(O)c2ccccc21	5	15	i	13%	2.4*	1.1
CC1CC(C)CN(C(=O)Cn2c(=O)n(CCCCC(=O)NCc3ccco3)c(=O)c3ccccc32)C1 (configuration not stated)	0	18	i	6%	1.1	1
CC1CCCCN1Cc1nc2c(c(=O)n(C)c(=O)n2C)n1Cc1cccc2ccccc12 (configuration not stated)	11	16	i	9%	1.1	1
OCC#CCSc1nnc(-c2ccncc2)o1	11	12	i	8%	1.1	1
c1coc(-c2nnc(-c3ccc4c(c3)OCO4)o2)c1	8	0	nt	4%	2.2*	1.1
CC1=C(C(=O)Nc2ccccc2)C(c2ccc3c(c2)OCO3)C2=C(CCCC2=O)N1 (configuration not stated)	4	5	i	7%	2.2*	1.1
CC(=O)Nc1ccc(S(=O)(=O)c2c(N)n(CCN3CCOCC3)c3nc4ccccc4nc23)cc1	8	0	nt	4%	2.3*	1.1
Clc1cccc(Cl)c1COc1ccccn1	8	6	i	5%	1.1	1
CCOc1ccccc1N(C(=O)CNC(=O)c1ccco1)C(C(=O)NC(C)(C)C)c1ccncc1 (configuration not stated)	0	9	i	3%	1	1
